D3 ag: activates the human D3 dopamine receptor; D3R DiscoveRx beta-arrestin cells, luminescence, 90 min; max activation, %; 410,000 tested, 0.58% active; in the data active = max activation above about 30%; also: 0% is about no effect
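Agonist mode: compounds and dopamine controls were applied to plated cells for 90 min at 37 degrees C after an overnight attachment at 1500 cells/well. Luminescent read-out followed 30 - 60 minutes at room temperature with DiscoveRx detection reagent.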
D1 agonist: agonists of human D1 dopamine receptor | P21728 | HEK293 T-REx D1 cells, calcium flux, agonist mode | activation, % at 2 µM | 360,000 tested, 1% active | AID 504660; in the data active = activation above about 30%; also: 0% is about no effect
Target sequence (P21728 whole entry, looked up): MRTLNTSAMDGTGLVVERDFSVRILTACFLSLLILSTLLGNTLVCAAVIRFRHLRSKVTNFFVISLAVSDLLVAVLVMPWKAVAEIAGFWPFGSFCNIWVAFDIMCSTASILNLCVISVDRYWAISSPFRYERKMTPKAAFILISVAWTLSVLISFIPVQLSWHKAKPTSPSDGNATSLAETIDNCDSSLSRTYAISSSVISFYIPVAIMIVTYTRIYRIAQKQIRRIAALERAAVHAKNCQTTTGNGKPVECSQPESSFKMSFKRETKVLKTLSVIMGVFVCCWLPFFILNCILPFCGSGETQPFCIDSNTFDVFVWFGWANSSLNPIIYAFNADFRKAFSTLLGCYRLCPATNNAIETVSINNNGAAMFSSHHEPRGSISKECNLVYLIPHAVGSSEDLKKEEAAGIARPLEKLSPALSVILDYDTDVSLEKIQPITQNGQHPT
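Agonism was scored from calcium flux recorded over 180 s (1 read/s) after pintool compound addition, following a 10-cycle baseline. Cells were inducible force-coupled HEK293 TREx D1, plated overnight at 30 C and loaded with no-wash calcium dye.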
D1 PAM: potentiators of human D1 dopamine receptor. P21728. HEK293 TREx D1 cells, calcium flux, dopamine EC20 potentiation. potentiation, % at 10 µM. 360,000 tested, 0.036% active; in the data active = potentiation above about 30%; also: 0% is about no effect
D1 antag: blocks dopamine activation of the human D1 receptor. activity change, negative = inhibition, % at 10 µM. HEK293 TREx D1 cells, calcium flux, dopamine EC80; active compounds read low. AID 504652. 360,000 tested, 3.2% active. P21728; in the data active = activity change below about -30%; also: % is scaled to controls: 0 for no effect and ±100 for the full control effect
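Tetracycline-induced HEK293 Trex D1 cells, force-coupled to calcium, dye-loaded; compounds added and read 180 s, then EC80 dopamine added and calcium flux tracked kinetically another 180 s.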
D3 antag: D3 dopamine receptor (human) antagonism; D3R cells, DiscoveRx beta-arrestin luminescence, antagonist mode; active compounds read low; max response, negative = inhibition, %; P35462; 360,000 tested, 2.5% active; in the data active = max response below about -50%; inconclusive = no clear call, values can overlap the other calls; also: % is scaled to controls: 0 for no effect and ±100 for the full control effect
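Cells plated overnight at 1500 cells/well, then exposed to library compounds with dopamine controls for 90 minutes at 37 degrees C. DiscoveRx reagent added for 30–60 minutes at room temperature; luminescence read, quantitative HTS format.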
Starred values were filed as active, the others as inactive. Most compounds without a hit are left out; they make up all but 6% or so of the library.

How did COc1ccc(NC(=O)CSc2nc(-c3ccc(OC)cc3)[nH]c2-c2ccc(OC)cc2)cc1 do in these assays?
D3 ag: -3; D1 agonist: 3; D1 PAM: 0; D1 antag: -27

What do the screens show for `COCc1cc(=O)[nH]c(/N=C(\N)Nc2ccccc2C)n1`?
D3 ag: 1; D1 agonist: 1; D1 PAM: -2; D1 antag: 11; D3 antag: -7

What do the screens show for `Cc1ccc(S(=O)(=O)Nc2cc3c(cc2N2CCOCC2)n(C)c(=O)n3C)c(C)c1`?
D3 ag: 4; D1 agonist: 0; D1 PAM: 3; D1 antag: -18

What do the screens show for `O=S(=O)(Nc1ccc(C(F)(F)F)cc1)c1ccc2c(c1)OCCO2`?
D3 ag: 8; D1 agonist: 24; D1 PAM: -6; D1 antag: -12

Results for O=C(NC(c1ccccc1)c1ccsc1)C1CCN(Cc2ccc(Oc3ccccc3)cc2)CC1 (configuration not stated) ?
D3 ag: -19; D3 antag: -100*

Results for Cc1ccc2cccc(NC(=O)c3ccc(-c4ccc(Cl)cc4Cl)o3)c2n1 ?
D3 ag: 0; D1 agonist: -1; D1 PAM: -4; D1 antag: 0

Results for Cc1noc(C)c1CSCC(=O)N(C)CC(=O)Nc1ccc(F)cc1 ?
D3 ag: 0; D1 agonist: 3; D1 PAM: 4; D1 antag: -1; D3 antag: -1

How did CCc1nc2ccc(C(=O)N3CCCCC3)cn2c1N(CCC(C)C)CCN(C)C do in these assays?
D3 ag: 53*; D3 antag: -11

How did Fc1ccc(-c2onc3ccc(C4OCCO4)cc23)cc1 do in these assays?
D3 ag: -1; D1 agonist: 0; D1 PAM: -1; D1 antag: -56*; D3 antag: 4

What do the screens show for `CCN(CC)C(=O)Cn1c(=O)cc(C)c2c(C)nn(-c3cccc(Cl)c3C)c21`?
D3 ag: -10; D1 agonist: 1; D1 PAM: 10; D1 antag: -12

What do the screens show for `O=C(COc1ccc(S(=O)(=O)N2CCCCC2)cc1)NCc1cccnc1`?
D3 ag: 36*; D1 agonist: 1; D1 PAM: -5; D1 antag: 10; D3 antag: 13

Results for Cc1ccccc1CNC(=O)c1cc2ccccc2o1 ?
D3 ag: 2; D3 antag: 25

What do the screens show for `CC(=O)c1cccc(NC(=O)C(CC(C)C)NS(=O)(=O)c2ccc3c(c2)CCN3C(C)=O)c1` (configuration not stated)?
D3 ag: -4; D1 agonist: 1; D1 PAM: 4; D1 antag: 0

Results for CCOC(=O)CCc1c(C)c2cc3c(c(C)c2oc1=O)OCN(CCc1ccccc1OC)C3 ?
D3 ag: -34; D1 agonist: 9; D1 PAM: 0; D1 antag: -7

How did Cc1cc(OCC(O)CN2CCN(c3ccccn3)CC2)cc(C)c1Cl (configuration not stated) do in these assays?
D3 ag: 51*; D1 agonist: 6; D1 PAM: -9; D1 antag: 33; D3 antag: -3

Results for CC(=O)OCC(=O)NCCCOc1cccc(CN2CCCCC2)c1 ?
D3 ag: -67; D3 antag: -81*

How did Cc1cccc(Nc2nc3ccccc3s2)c1C do in these assays?
D3 ag: -6; D1 agonist: 30*; D1 PAM: 5; D1 antag: -2; D3 antag: -16

How did CSc1nnc(N2C(=O)C(O)=C(C(=O)c3ccco3)C2c2cccc(Cl)c2)s1 (configuration not stated) do in these assays?
D3 ag: -6; D1 agonist: 15; D1 PAM: 3; D1 antag: -7; D3 antag: inconclusive

What do the screens show for `CCc1nn(C(C)C(=O)N2CCN(c3cccc(C(F)(F)F)c3)CC2)c(=O)c2cc3occc3n12` (configuration not stated)?
D3 ag: -7; D1 agonist: 1; D1 PAM: -5; D1 antag: 4

How did CN(C)CCNc1ncnc2c1cnn2-c1cccc(Cl)c1 do in these assays?
D3 ag: -17; D1 agonist: 37*; D1 PAM: -2; D1 antag: 0

How did Cc1cccc(N2C(=O)N(Cc3cc(=O)n4ccccc4n3)c3ccccc3S2(=O)=O)c1 do in these assays?
D3 ag: -15; D1 agonist: 0; D1 PAM: 3; D1 antag: -69*

What do the screens show for `Cc1cc(F)ccc1NC(=O)CCS(=O)(=O)c1cccc2nsnc12`?
D3 ag: 7; D1 agonist: 0; D1 PAM: 2; D1 antag: -11

What do the screens show for `CC(=O)NC(Cc1cccc(C)c1)C(=O)NC1CCN(S(=O)(=O)c2ccccc2)CC1` (configuration not stated)?
D3 ag: 2; D1 agonist: 2; D1 PAM: -6; D1 antag: -36*; D3 antag: 2

What do the screens show for `COc1cc(OC)c(NC2(c3ccccc3)C(=O)c3ccccc3C2=O)cc1Cl`?
D3 ag: 0; D1 agonist: -1; D1 PAM: -3; D1 antag: -18

Results for Cc1ccc2[nH]c3c(c2c1)CCN(C)C3 ?
D3 ag: -20; D1 agonist: 2; D1 PAM: -5; D1 antag: 4; D3 antag: -60*

Results for O=C(O)c1ccc(N/N=C/c2ccc(-c3cccc(Cl)c3)o2)cc1 ?
D3 ag: 13; D1 agonist: 1; D1 PAM: 16; D1 antag: -3; D3 antag: 11

Results for NC(N)=NCC1COC2(CCCCC2)O1 (configuration not stated) ?
D3 ag: 3

What do the screens show for `COc1ccc(NC(=O)Cn2c(=O)n(Cc3ccco3)c(=O)c3cc(OC)c(OC)cc32)cc1`?
D3 ag: 5; D1 agonist: 2; D1 PAM: -2; D1 antag: 17

Results for CCCc1ccc(OC(C)C(=O)Nc2sc3c(c2C(=O)OC)CCCCC3)cc1 (configuration not stated) ?
D3 ag: 8; D1 agonist: 2; D1 PAM: -2; D1 antag: 13

How did CC(=O)NC(NC(=S)Nc1ccc(N=Nc2ccccc2)cc1)C(Cl)(Cl)Cl (configuration not stated) do in these assays?
D3 ag: -4; D1 agonist: 17; D1 PAM: -10; D1 antag: -44*; D3 antag: inconclusive
